The whole screen tested about 1,000 compounds, of which about 630 (63%) were called active.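 Rule for the calls: active = reporter signal at least 30% of the positive control's activation in two or more of four replicate wells; inactive = the rest.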 The set was probably picked from earlier hits. The list is a sample of the results.
test: activation of adaptive unfolded protein response – cell-based, CHO-XBP1 luciferase reporter, luminescence, single concentration, confirmation (AID 485299); settings: CHO-XBP1 IRE1-XBP1 luciferase reporter, at 20 µM, active compounds read high;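 note: plate controls were DMSO negative control for no effect and tunicamycin 10 µg/mL positive control for full effect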

Question: With CCCc1nc2c(c(=O)c3ccccc3n2C)c(=O)n1C1CCCCCC1 as the compound, how does the activation read?
Answer: 61.8% (active)

Question: For O=C(Nc1ccc2nc3n(c(=O)c2c1)CCCCC3)c1ccccc1Cl, which activation is on record?
Answer: 44.4% (active)

Question: With COc1ccc(Nc2cc(C)nc(-n3nc(C)cc3C)n2)cc1 as the compound, how does the activation read?
Answer: 28.5% (inactive)

Question: With CC(=O)Nc1ccccc1Sc1ccc2c3c(cccc13)C(=O)N(c1ccc(C)cc1)C2=O as the compound, how does the activation read?
Answer: 79% (active)

Question: Which activation does the source give for OC(CNCC1CCCO1)Cn1c2ccc(Br)cc2c2cc(Br)ccc21 (stereo unspecified) here?
Answer: 44% (active)

Question: For O=C(CCCCCn1c(=S)[nH]c2cc3c(cc2c1=O)OCO3)N1CCN(c2ccc(F)cc2)CC1, which activation is on record?
Answer: 10.3% (inactive)

Question: With CCCc1ccc(OCc2ccc(C(=O)N/N=C/c3cccc([N+](=O)[O-])c3)o2)c(OC)c1 as the compound, how does the activation read?
Answer: 2.93% (inactive)

Question: With O=C(COC(=O)/C=C/c1cn(-c2ccccc2)nc1-c1cccnc1)Nc1ccc(Cl)cc1Cl as the compound, how does the activation read?
Answer: 74.4% (active)

Question: Which activation does the source give for CCC1(CC)Cc2ccccc2-c2nc(CCl)[nH]c(=O)c21 here?
Answer: 14.5% (inactive)

Question: With Cc1nc2cc(NC(=O)CSc3nc4c(C)cccc4cc3C#N)ccc2s1 as the compound, how does the activation read?
Answer: 42.3% (active)

Question: Which activation does the source give for C=CCN(CC=C)S(=O)(=O)c1ccc(C(=O)Nc2nc3c(s2)CCc2ccccc2-3)cc1 here?
Answer: 90.9% (active)

Question: Which activation does the source give for Cc1ccc(S(=O)(=O)N(CC(=O)N/N=C/c2ccc(F)cc2)c2cccc3cccnc23)cc1 here?
Answer: 55.3% (active)

Question: With CN(C)CCCN(C(=O)c1ccc(S(=O)(=O)N2CCCCCC2)cc1)c1nc2ccc(Br)cc2s1 as the compound, how does the activation read?
Answer: 71.3% (active)

Question: Which activation does the source give for CN1C(=O)/C(=C/c2ccc(C(=O)NC3CCCC3)cc2)Oc2ccccc21 here?
Answer: 32.3% (active)

Question: With CCCc1nc2ccccc2c(=O)n1/N=C/c1ccc(O)c(O)c1 as the compound, how does the activation read?
Answer: 36.6% (active)

Question: For Cc1ccc(S/C(=N\S(=O)(=O)c2ccc(Cl)cc2)c2ccccc2)cc1, which activation is on record?
Answer: 9.43% (inactive)

Question: With Cc1ccc(-c2nnc(-c3ccc(NC(=O)c4cccs4)cc3)o2)cc1 as the compound, how does the activation read?
Answer: 213% (active)

Question: Which activation does the source give for CCOC(=O)c1c(NC(=O)CNC2CCCc3ccccc32)sc(C(N)=O)c1C (stereo unspecified) here?
Answer: 34.3% (active)

Question: Which activation does the source give for Cc1ccc(Cc2cnc(NC(=O)/C(C#N)=C/c3ccc(-c4cccc([N+](=O)[O-])c4)o3)s2)cc1 here?
Answer: 217% (active)

Question: For CC(C)=CCCC1(C)C=Cc2c(ccc3c2[nH]c2cc(O)c(C)cc23)O1 (stereo unspecified), which activation is on record?
Answer: 35.4% (active)

Question: With CCOc1ccc2nc(Cl)c(C3CC(c4ccccc4)=NN3C(=O)c3cccs3)cc2c1 (stereo unspecified) as the compound, how does the activation read?
Answer: 19.5% (inactive)

Question: For CN(c1cccc(NC(=O)Nc2ccc(Cl)cc2)c1)S(C)(=O)=O, which activation is on record?
Answer: 0.25% (inactive)

Question: Which activation does the source give for CCOc1ccc(S(=O)(=O)Nc2cccc(C(=O)NCC3(N4CCCCC4)CCCCC3)c2)cc1 here?
Answer: 92.9% (active)

Question: With OCCNc1nc(Nc2ccc(Cl)c(Cl)c2)nc2ccccc12 as the compound, how does the activation read?
Answer: 47.6% (active)

Question: With Cc1cccc(Nc2nc3c(S(=O)(=O)c4ccccc4)nnn3c3ccccc23)c1C as the compound, how does the activation read?
Answer: 120% (active)

Question: With CN(C)C(=O)CCc1ccc2c3c([nH]c2c1)[C@]1(CCc2ccccc2)[C@@H](C(=O)N2CCCCC2)C[C@H](CC(=O)NCCC2=CCCCC2)C(=O)N1CC3 as the compound, how does the activation read?
Answer: 52.1% (active)

Question: Which activation does the source give for CCOC(=O)N1CCN(C(=O)c2nn(-c3ccc(C)cc3)c(=O)c3c2c2ccccc2n3C)CC1 here?
Answer: 7.78% (inactive)

Question: Which activation does the source give for Oc1ccc(Br)cc1/C=N/Nc1ccccn1 here?
Answer: 63.7% (active)

Question: With O=C(/C=C/c1ccccc1)c1ccccc1O as the compound, how does the activation read?
Answer: 54.9% (active)

Question: Which activation does the source give for CCc1nc(C)cn1S(=O)(=O)c1cc([N+](=O)[O-])ccc1Cl here?
Answer: 55.6% (active)

Question: With CCc1nn(-c2cc(Oc3cccc4ccccc34)nc(-c3ccccc3)n2)c(N)c1C#N as the compound, how does the activation read?
Answer: 138% (active)

Question: With CCOC(=O)C1=C(O)/C(=C/c2ccc(OCC(=O)Nc3ccc(C)cc3)cc2)N=C1C as the compound, how does the activation read?
Answer: -1.95% (inactive)

Question: With CCCCCC(=O)Nc1ccc(C(=O)N/N=C/c2ccc([N+](=O)[O-])cc2)cc1 as the compound, how does the activation read?
Answer: 66.5% (active)

Question: Which activation does the source give for O=C(C[C@H]1C/C=C\C[C@@H](NC(=O)OCC2c3ccccc3-c3ccccc32)C(=O)O[C@@H](c2ccccc2)CNC1=O)N[C@H](CO)Cc1ccccc1 here?
Answer: 69.3% (active)

Question: Which activation does the source give for CCOC(=O)/C=c1\s/c(=C\c2ccc(C#N)cc2)c(=O)n1CC(=O)Nc1cccc(C)c1C here?
Answer: 11.4% (inactive)

Question: With Oc1cccc2ccc(/C=C/c3ccc(Br)s3)nc12 as the compound, how does the activation read?
Answer: 50.4% (active)

Question: Which activation does the source give for COc1cc(NC(=O)c2cncc(-c3ccc(C#N)cc3)c2)cc(C(=O)Nc2cccc(C(F)(F)F)c2)c1 here?
Answer: 129% (active)

Question: Which activation does the source give for CSc1nc(-c2ccccc2)nc(C(Cl)Cl)n1 here?
Answer: 29.4% (inactive)

Question: Which activation does the source give for N#CC(=C1SC=CS1)c1nc(-c2ccccc2)cs1 here?
Answer: 2.43% (inactive)

Question: For N#CCC(=O)N/N=C/c1cn(Cc2ccc3ccccc3c2)c2ccccc12, which activation is on record?
Answer: 87.5% (active)

Question: With C=CC[C@@H](CC(=O)N[C@@H](CO)Cc1ccccc1)C(=O)N[C@H](COC(=O)[C@H](CC=C)CC(=O)OC(C)(C)C)Cc1ccccc1 as the compound, how does the activation read?
Answer: 4.58% (inactive)

Question: For CCN1C(=O)N[C@@H](c2ccccc2)[C@H](C(C)=O)[C@H]1C, which activation is on record?
Answer: -1.6% (inactive)

Question: Which activation does the source give for N#Cc1c(N)nc2c3c(sc(=N)c2c1N)NC(=O)CC3c1ccccc1Cl (stereo unspecified) here?
Answer: 0.75% (inactive)

Question: For C=CCNc1nc(N)c([N+](=O)[O-])c(NC2CCCCC2)n1, which activation is on record?
Answer: 12.5% (inactive)

Question: With COc1ccccc1N=Cc1c(O)c2ccccc2oc1=O as the compound, how does the activation read?
Answer: 113% (active)

Question: With Cc1cc(NC(=O)CSc2nc3cc(Cl)ccc3c(=O)n2Cc2ccco2)no1 as the compound, how does the activation read?
Answer: 55.5% (active)

Question: Which activation does the source give for CCCCCCCCCCOC(=O)Cn1c(COc2ccc(C)cc2)[n+](C)c2ccccc21 here?
Answer: 49.2% (active)

Question: For N#Cc1ccccc1NC(=O)COc1c(Br)cc(Br)c2cccnc12, which activation is on record?
Answer: 88.3% (active)

Question: Which activation does the source give for COc1ccc(CNC(=O)/C(C#N)=C/c2cccc(OC)c2OC)cc1 here?
Answer: 40.4% (active)

Question: For Cc1ccc(SC(=O)COc2ccc(C)c(C)c2)cc1, which activation is on record?
Answer: 19.5% (inactive)

Question: With COC(=O)Cc1csc(/N=C/c2c(O)n(-c3cccc(C(F)(F)F)c3)c(=O)c3ccccc23)n1 as the compound, how does the activation read?
Answer: 42.5% (active)
